# Source: paper PMC4552634, “A New Set of Chemical Starting Points with Plasmodium falciparum Transmission-Blocking Potential for Antimalarial Drug Discovery” (PLoS ONE, 2015)
# Read-outs that look alike come from different tables or passages of the source. About 3,200 (25%) of roughly 13,000 compounds showed an effect of 50% or more. This is one part of the list.
# System: P. falciparum stage V gametocytes
# Design: BacTiter-Glo ATP luminescence viability of purified stage V gametocytes in 384-well plates, per cent inhibition versus DMSO
# Details: 48 h, 5 µM, inhibitor
SMILES,% Inhibition,% Inhibition (% Inhibition)
CN(C)Cc1ccc(-c2ccc3c(Nc4ccc(Oc5ccccc5)cc4)ccnc3c2)o1 [TCMDC-138401],-9.57%,–
CCN(CCCN1CCCCC1)c1cc(C)nc(Nc2ccc(C)cc2)n1 [TCMDC-132427],-21.39%,–
CCCc1cc(NCC)nc(Nc2ccc(C)cc2)n1 [TCMDC-134013],-22.6%,–
Cc1cccc2[nH]c(-c3ccc(-c4cccc(CN5CCCC5CN)c4)cc3)nc12 (stereo not shown) [TCMDC-132993],21.61%,–
O=C(Nc1cc(C(F)(F)F)cc(C(F)(F)F)c1)NC1CCC(CN2CCC(c3c[nH]c4ccccc34)CC2)CC1 (stereo not shown) [TCMDC-140180],–,75.46%
CC(=O)Nc1cccc(C(=O)Nc2cccc(-c3cccc(-c4nc5ccccc5[nH]4)c3)c2)c1 [TCMDC-132134],-16.76%,–
CN(Cc1ccccc1)C1CCN(CCc2c[nH]c3ccc(F)cc23)CC1 [TCMDC-131970],10.21%,–
CCCCOc1cc(C)nc2ccc(NC(=O)COCC(=O)Nc3ccc4nc(C)cc(OCCCC)c4c3)cc12 [TCMDC-140149],-34.05%,–
CCCCC(=O)Nc1nc2ccc([N+](=O)[O-])cc2s1 [TCMDC-123686],-7.174%,–
COc1cc(C)c(C(O)CNC(C)CCc2ccccc2)cc1C (stereo not shown) [TCMDC-131251],28.09%,–
O=C(/C=C/c1c(Cl)cccc1Cl)NC1CCC(CN2CCC(c3c[nH]c4ccccc34)CC2)CC1 (stereo not shown) [TCMDC-139856],–,7.287%
O=C(C=Cc1cccc(Cl)c1Cl)NC1CCC(CN2CCC(c3c[nH]c4ccccc34)CC2)CC1 (stereo not shown) [TCMDC-139910],–,41.2%
Cc1cccc(NC(=O)c2cnc(N3CCN(c4ccncc4)CC3)c(Cl)c2)c1 [TCMDC-134625],39.85%,–
O=C(Nc1ccccc1OC(F)(F)F)NC1CCC(CN2CCC(c3c[nH]c4ccccc34)CC2)CC1 (stereo not shown) [TCMDC-140185],–,-31.33%
CCC(C)NCc1c(O)ccc2c(CNC(C)CC)c(O)ccc12 (stereo not shown) [TCMDC-137585],-26.38%,–
O=C(/C=C/c1ccc(Cl)c(Cl)c1)NCCCCCN1CCC(NC(=O)c2ccc(F)cc2)CC1 [TCMDC-135840],0.6546%,–
Oc1ccc(Cl)cc1-c1cc(C(F)(F)F)nc(-c2ccccc2)n1 [TCMDC-123665],32.7%,–
CCn1c(CN2CCN(Cc3ccccc3)CC2)nc2cc(NC(=O)c3cccs3)ccc21 [TCMDC-125164],1.939%,–
O=C(/C=C/c1ccc(Cl)c(Cl)c1)NCCCCCN1CCC(c2c[nH]c3ccccc23)CC1 [TCMDC-139172],95.4%,–
CN(C)c1ccc(C=CC(=O)NC(=O)c2ccccc2O)cc1 [TCMDC-125391],21.33%,–
COc1ccc(NC2=C(c3ccccc3)C(=O)c3ccccc32)cn1 [TCMDC-125501],36.53%,–
c1ccc(COc2ccc(Nc3ncnc4cnc(-c5ccc(CN6CCCCC6)o5)cc34)cc2)cc1 [TCMDC-137775],-26.66%,–

SMILES,% Inhibition,% Inhibition (% Inhibition)
COc1ccc(CCN(C)CCOc2ccc(NC(=O)COc3ccc4sc5ccccc5c(=O)c4c3)cc2)cc1OC [TCMDC-132111],31.27%,–
COc1cc(F)c2ncc(Cl)c(C(O)CN3CCC(NC(=O)c4ccc5c(n4)NC(=O)CO5)CC3)c2c1 (stereo not drawn) [TCMDC-135912],-16.65%,–
Cc1[nH]c(C)c(-c2ccc(-c3ccc(Cl)cc3)nc2)c(=O)c1Br [TCMDC-136159],67.06%,–
CN1CCN(c2ccnc3ccc(NC(=O)Nc4ccc(-c5ccncc5)c(C#N)c4)cc23)CC1 [TCMDC-139268],80.15%,–
C[C@H](Nc1c(Nc2ccc3[nH]ccc3c2)c(=O)c1=O)C1CCCCC1 [TCMDC-138193],-95.47%,–
CO/C(=C\C=C\c1cc2cc(Cl)c(Cl)cc2[nH]1)C(=O)NCCCN1CCN(Cc2ccccc2)CC1 [TCMDC-139257],-24.43%,–
CN(C)CCOc1cc(NC(=O)Nc2ccc(-c3ccncc3)c3ccccc23)ccc1I [TCMDC-139118],23.38%,–
O=C(/C=C/c1c(Cl)cccc1Cl)NC1CCC(CN2CCC(c3c[nH]c4ccccc34)CC2)CC1 (stereo not shown) [TCMDC-139858],–,-12.84%
CC(C)(C)CCN1CCC(CNC(=O)c2cc(-c3cccc(C(F)(F)F)c3)cs2)C1 (stereo not drawn) [TCMDC-134425],78.38%,–
O=C(Nc1ccccc1OC(F)(F)F)NC1CCC(CN2CCC(c3c[nH]c4ccccc34)CC2)CC1 (stereo not shown) [TCMDC-140203],–,-4.21%
COc1ccc2nc(C)cc(Nc3ccc(Oc4ccc(Cl)c5ccccc45)c(Cl)c3)c2c1 [TCMDC-123856],5.816%,–
Cc1nc(N)nc(N)c1-c1ccc(Cl)c(Cl)c1 [TCMDC-123931],6.997%,–
CN(C)CCN(C)Cc1ccc(-c2ccc3c(Nc4ccc(Oc5ccccn5)cc4)ccnc3c2)o1 [TCMDC-138426],89.24%,–
CC(=O)Nc1csc(-c2cnc(/C=C(\C)C[C@@H]3OC[C@H](C[C@@H]4O[C@H]4[C@@H](C)[C@H](C)O)[C@@H](O)[C@H]3O)o2)c1 [TCMDC-131575],0.669%,–
COc1ccc(Cn2c(N3CCN(S(=O)(=O)c4ccc(OC)cc4)CC3)nc3c2c(=O)n(CC2CC2)c(=O)n3CC2CC2)cc1 [TCMDC-138935],-17.86%,–
O=C(Nc1ccccc1)N(Cc1ccccc1-c1cccc(CNCCc2ccccc2)c1)C1CCN(Cc2ccccc2)CC1 [TCMDC-140580],102.3%,–
Fc1ccc2nc(-c3cccc(-c4ccc(CN5CCN(CCN6CCOCC6)CC5)cc4)c3)[nH]c2c1 [TCMDC-133942],39.55%,–
C=CCOC(=O)O[C@@H]1[C@@H](OC(=O)OCC=C)[C@@H](OC)O[C@H](COC(c2ccccc2)(c2ccccc2)c2ccccc2)[C@H]1OC(=O)OCC=C [TCMDC-139139],34.95%,–
CCCC(=O)Nc1ccc(OCCCCN(Cc2ccccc2C(F)(F)F)c2ccc(C(F)(F)F)c(C#N)c2)cc1 [TCMDC-133359],32.41%,–
CSc1sc(NC(=O)Nc2cccc(C(F)(F)F)c2)cc1C#N [TCMDC-123772],-46.48%,–
CN(c1ccccc1C(=O)Nc1cc(Cl)ccc1Oc1ccccc1)S(=O)(=O)c1ccccc1 [TCMDC-124364],33.71%,–
COc1ccc2nc(C)cc(Nc3ccc(Oc4ccc5ccccc5c4)c(Cl)c3)c2c1 [TCMDC-124209],-14.35%,–

SMILES,% Inhibition,% Inhibition (% Inhibition)
O=[N+]([O-])c1cccc(CNCC2CCC(CNCc3cccc([N+](=O)[O-])c3)CC2)c1 (stereo not shown) [TCMDC-141176],8.201%,–
N#Cc1ccc(N(CCNS(=O)(=O)c2cc(Br)c(Cl)s2)Cc2ccccc2C(F)(F)F)cc1C(F)(F)F [TCMDC-135822],50.22%,–
O=C(NC1CCC(CN2CCC(c3c[nH]c4ccccc34)CC2)CC1)c1ccc(-c2cc(C(F)(F)F)ccc2Cl)o1 (stereo not shown) [TCMDC-140350],-5.918%,–
O=C(CCc1c[nH]cn1)Nc1cccc(-c2ccc(-c3nc4ccccc4[nH]3)s2)c1 [TCMDC-132152],-14.42%,–
COc1ccc(-c2cccc(NC(=O)c3ccc(C#N)cc3)c2)cc1CN1CCN(C)CC1 [TCMDC-132612],-15.47%,–
O=C(C=Cc1ccc(F)cc1)NC1CCC(CCN2CCc3ccc(-c4cnccn4)cc3CC2)CC1 (stereo not shown) [TCMDC-140328],0.8671%,–
CC(C)CNCc1ccc(-c2cccc(CN(C(=O)NCCc3ccccc3)C3CCN(Cc4ccccc4)CC3)c2)cc1 [TCMDC-140615],77.17%,–
Cc1cccc2[nH]c(-c3ccc(-c4ccc(CNCCN5CCNCC5)cc4)s3)nc12 [TCMDC-132870],77.87%,–
CC1(C)N=C(N)N=C(N)N1OCCCOc1ccc(N)cc1 [TCMDC-131698],-10.87%,–
COc1cc(C=NNc2cc(C)nc3ccccc23)cc(OC)c1OC [TCMDC-123958],-11.67%,–
O=C(Nc1ccc(-c2nc3ccc(NC(=O)c4ccc(Br)cc4)cc3[nH]2)cc1)c1ccc(Br)cc1 [TCMDC-124212],-13.35%,–
COc1cc2c(cc1S(=O)(=O)c1ccc(OCc3ccc(Cl)cc3)cc1)CCN(Cc1ccc(NC(C)=O)s1)CC2 [TCMDC-132326],-7.841%,–
O=C(Nc1cc(C(F)(F)F)cc(C(F)(F)F)c1)NC1CCC(CN2CCC(c3c[nH]c4ccccc34)CC2)CC1 (stereo not shown) [TCMDC-140199],–,-51.42%
CS(=O)(=O)Nc1cccc(-c2cnc3[nH]cc(-c4cc(N)cc(C(=O)O)c4)c3c2)c1 [TCMDC-136220],11.92%,–
CN1C(=C2SC(=Nc3ccc4ncccc4c3)N(Cc3ccccc3)C2=O)Sc2ccc(Cl)cc21 [TCMDC-124118],3.008%,–
O=C(/C=C/c1ccc(Cl)c(Cl)c1)NCCCCCN1CCC(NC(=O)Nc2ccc(Cl)cc2Cl)CC1 [TCMDC-135729],-21.32%,–
COc1ccc(Cn2c(Nc3cccc(C(F)(F)F)c3)nc3cc(C(=O)NCCN4CCCC4)cnc32)cc1Cl [TCMDC-138555],60.89%,–
COc1ccc(CNCc2ccccc2)cc1-c1ccc(S(=O)(=O)NCCN2CCCC2)cc1 [TCMDC-132247],102%,–
O=C(NC1CCCCC1)N(Cc1cccc(-c2ccc(CNCCc3ccccc3)cc2)c1)C1CCN(Cc2ccccc2)CC1 [TCMDC-140629],110.5%,–
O=C(Nc1cccc(-c2csc(-c3nc4ccccc4[nH]3)c2)c1)c1cccnc1 [TCMDC-132403],77.71%,–
